Experimental data: the supplement of paper PMC7057948, “A genome-wide approach for identification and characterisation of metabolite-inducible systems” (Nature Communications, 2020)

Key:
Experiment in all cases: relative induction of RFP reporter vs primary effector (background-corrected); higher = stronger activation of the biosensor
Details in all cases: inducer concentration 5 mM; 6 h; Cupriavidus necator H16; minimal medium + 0.4% gluconate
[1] = tested on: AcoR/P_H16_RS19445 acetoin biosensor (pEH052)
Procedure: (§1)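 C. necator H16 strains, each carrying one of 21 transcription factor/inducible promoter–mRFP biosensor plasmids, were grown in minimal medium in 96-well plates (robotic platform). Each was exposed to 46 structurally or metabolically related compounds at 5 mM at 30 °C. OD-normalised RFP fluorescence was read 6 h later and expressed as relative induction (%) = 100 × (FL compound − FL uninduced)/(FL primary inducer − FL uninduced); mean of n=4.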

[2] = tested on: AraC/P_araBAD L-arabinose biosensor (pEH176)
Procedure: as §1

[3] = tested on: BenM/P_H16_RS09790 benzoate biosensor (pEH148)
Procedure: as §1

[4] = tested on: FdsR/P_H16_RS03165 formate biosensor (pEH134)
Procedure: as §1

[5] = tested on: GabR/P_H16_RS23655 GABA biosensor (pEH256)
Procedure: as §1

[6] = tested on: HpdR/P_H16_RS18295 3-hydroxypropanoate biosensor (pEH010)
Procedure: as §1

[7] = tested on: KynR/P_H16_RS14030 L-kynurenine biosensor (pEH136)
Procedure: as §1

[8] = tested on: NahR/P_H16_RS08125 salicylate biosensor (pEH042)
Procedure: as §1

[9] = tested on: OapR/P_H16_RS01330 beta-alanine biosensor (pEH147)
Procedure: as §1

[10] = tested on: PcaQ/P_H16_RS30145 3,4-dihydroxybenzoate biosensor (pEH161)
Procedure: as §1

[11] = tested on: PhgR/P_H16_RS05530 phenylglyoxylate biosensor (pEH155)
Procedure: as §1

[12] = tested on: PhhR/P_H16_RS18365 L-phenylalanine biosensor (pEH137)
Procedure: as §1

[13] = tested on: SauR/P_H16_RS13695 sulfonatoacetate biosensor (pEH157)
Procedure: as §1

[14] = tested on: TtdR/P_H16_RS10665 tartrate biosensor (pEH083)
Procedure: as §1

[15] = tested on: XdhR/P_H16_RS05055 xanthine biosensor (pEH154)
Procedure: as §1

[16] = tested on: heterologous inducible system pEH002 (rhamnose/acrylate/cumate/itaconate set)
Procedure: as §1

[17] = tested on: heterologous inducible system pEH020 (rhamnose/acrylate/cumate/itaconate set)
Procedure: as §1

[18] = tested on: heterologous inducible system pEH040 (rhamnose/acrylate/cumate/itaconate set)
Procedure: as §1

[19] = tested on: heterologous inducible system pEH086 (rhamnose/acrylate/cumate/itaconate set)
Procedure: as §1

[20] = tested on: BadR/P_H16_RS27200 cyclohexanecarboxylate biosensor (pEH159)
Procedure: as §1
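Note: RFP excited at 585 nm with emission read at 620 nm, culture medium blanks subtracted from fluorescence and absorbance prior to normalisation.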

SMILES	relative induction of RFP reporter [1] [%]	relative induction of RFP reporter [2] [%]	relative induction of RFP reporter [3] [%]	relative induction of RFP reporter [4] [%]	relative induction of RFP reporter [5] [%]	relative induction of RFP reporter [6] [%]	relative induction of RFP reporter [7] [%]	relative induction of RFP reporter [8] [%]	relative induction of RFP reporter [9] [%]	relative induction of RFP reporter [10] [%]	relative induction of RFP reporter [11] [%]	relative induction of RFP reporter [12] [%]	relative induction of RFP reporter [13] [%]	relative induction of RFP reporter [14] [%]	relative induction of RFP reporter [15] [%]	relative induction of RFP reporter [16] [%]	relative induction of RFP reporter [17] [%]	relative induction of RFP reporter [18] [%]	relative induction of RFP reporter [19] [%]	relative induction of RFP reporter [20] [%]
NC(C(=O)O)c1ccccc1 (racemic) [D,L-2-phenylglycine]	2.41	-0.0373	0.0272	5.96	-1.88	0.893	-0.416	0.0395	0.858	0.145	1.69	-0.209	-0.00851	0.176	0.377	0.012	3.29	0.705	0.876	
O=c1[nH]cnc2nc[nH]c12 [hypoxanthine]	-1.99	0.0138	-0.0181	-4.61	-0.0294	0.126	-0.263	0.0182	1.08	-0.186	0.109	-0.204	0.0689	0.797	166	0.00894	-1.8	-0.718	0.0665	
Oc1ccccc1 [phenol]	-1.65	-0.0137	-0.0189	-3.17	-2.32	-0.39	-0.287	0.011	-1.38	-0.0887	-0.147	-0.522	0.0243	0.576	-0.78	-0.0073	-2.66	-1.14	-0.575	
O=C(O)/C=C/C(=O)O [fumarate]	-1.09	0.0135	0.214	12.2	-0.753	0.112	-0.13	-0.00283	0.456	0.0475	-0.207	0.00492	0.00629	0.78	0.739	0.00534	-0.346	-1.36	0.533	
O=C(O)C(O)c1ccccc1 (stereo not drawn) [mandelic acid]	4.07	0.0229	0.175	1.81	1.32	0.0419	-0.345	-0.000243	0.364	0.0192	-0.332	-0.406	0.0426	-0.395	-0.0998	0.0137	0.769	1.17	0.563	
Oc1ccccc1O [catechol]	1.82	-0.00935	9.72	-2.57	3.82	0.415	0.704	0.0978	-1.89	0.794	0.769	-0.0234	0.114	2.09	0.259	0.0302	-0.684	4.75	-0.178	
O=C(O)CNC(=O)c1ccccc1 [N-benzoylglycine]	-2.37	-0.0115	21.2	40.1	-0.301	-0.376	0.0257	0.0182	-1.12	-0.215	-0.146	-0.604	-0.018	-0.285	-0.852	-0.00397	-2.44	-1.84	-0.117	-0.675
O=C(O)c1c(O)cccc1O [2,6-dihydroxybenzoate]	2.22	0.019	0.0383	-4.96	1.87	0.277	0.406	8.29	0.369	0.0449	-0.403	0.0318	0.0103	-0.411	0.89	0.00673	2.01	0.428	0.26	
CCCC(=O)O [butyric acid]	-2.08	-0.0107	-0.0464	-1.59	-2.45	-0.186	-0.35	-0.000826	-0.94	0.636	-0.41	-0.461	0.0337	-0.384	-0.758	-0.00916	-1.33	-0.981	-0.0776	
O=C(O)CC(CC(=O)O)C(=O)O [tricarballylate]	-0.69	-0.0168	-0.036	-2.35	-2.41	-0.311	-0.332	-0.00531	-1.38	-0.249	-0.562	-0.293	0.0103	1.3	-1.15	0.0188	-1.48	0.497	-0.0817	
C[C@H](O)C(=O)O [L-lactate]	29	-0.0302	-0.0365	1.58	-1.56	0.0155	-0.0815	0.00963	-0.633	-0.0469	-0.429	-0.296	-0.0258	0.33	-0.526	0.0108	-1.63	-1.88	-0.0751	0.636
O=C(O)CCC(=O)O [succinate]	-1.14	-0.00365	-0.0349	6.43	-0.306	-0.187	0.402	0.0287	-0.209	-0.0829	-0.471	0.239	-0.0135	0.784	0.357	0.0102	-1.2	-1.6	0.338	
O=C(O)C1CCCC1 [cyclopentane-1-carboxylate]	9.44	0.014	0.298	-2.26	-1.83	-0.057	0.335	-0.00226	3.18	-0.184	-0.24	-0.439	0.584	1.99	0.428	-0.0145	0.409	7.83	0.259	
NC(=O)CC[C@H](N)C(=O)O [L-glutamine]	-1.76	-0.022	-0.0444	4.9	-2.05	-0.13	-0.513	0.00325	-0.494	-0.146	-0.333	-0.432	0.0183	0.541	-0.666	0.00684	-0.587	-2.02	0.168	
